# According to PubChem BioAssay (NCATS):
# Several values for one entry are separate records, joined by “and”; a condition that tells them apart may be missing. Equal values may be shown once. Results filed as inconclusive are left out. Unmarked numbers belong to inactive results. Activity calls are given as the source filed them. Calls follow the shape of the dose curve; as a rule, active = well fitted curve in the direction sought with a large enough effect; inconclusive = small, poorly fitted or top-dose-only effect, or another doubt; inactive = no such curve, though single readings can be large; an effect the other way counts as inactive or inconclusive.
# Experiments:
# [1] = Viability qHTS for spleen associated tyrosine kinase inhibitor (SYKi) drug resistant MV4-11 cells (AID 1963824); also: nearly all actives have a fitted effect of over 35% in size
# Outline: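 SYK inhibitor-resistant MV4-11 AML cells, 500 per well, added to predispensed compounds and incubated 72 hr at 37 C, 5% CO2. Viability measured by CellTiter-Glo luminescence after 10 min at room temperature.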
# [2] = Quantitative highthroughput screen to assess conditional lethalithy of P12 Ichikawa cells grown in Human Plasma-Like Medium with dialyzed fetal bovine serum (HPLM+ds) (AID 1963879); details: Potency: viability; also: nearly all actives have a fitted effect of over 35% in size; as to Viability: series mostly up to about 46 µM
# Outline: (§1)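 Each medium arm—HPLM with 10% dialyzed FBS, or RPMI1640 with 5 mM glucose and 10% untreated or dialyzed FBS—was screened against an 11-point, 3-fold compound titration for 48 h at 37 °C, with CellTiter-Glo luminescence as endpoint.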
# [3] = Quantitative highthroughput screen to assess conditional lethalithy of P12 Ichikawa cells grown in RPMI1640 with dialyzed fetal bovine serum (RPMI+ds) (AID 1963880); details: Potency: P12-Ichikawa viability; also: nearly all actives have a fitted effect of over 35% in size
# Outline: as §1
# [4] = Quantitative highthroughput screen to assess conditional lethalithy of P12 Ichikawa cells grown in RPMI1640 with untreated serum (RPMI+s) (AID 1963881); details: Potency: viability; also: nearly all actives have a fitted effect of over 35% in size
# Outline: as §1
# [5] = Quantitative highthroughput screen to assess conditional lethalithy of SEM cells grown in Human Plasma-Like Medium with dialyzed fetal bovine serum (HPLM+ds) (AID 1963882); also: nearly all actives have a fitted effect of over 35% in size
# Outline: as §1
# [6] = Quantitative highthroughput screen to assess conditional lethalithy of SEM cells grown in RPMI1640 with unreated serum (RPMI+s) (AID 1963883); also: nearly all actives have a fitted effect of over 35% in size
# Outline: as §1
# [7] = Quantitative highthroughput screen to assess conditional lethalithy of SEM cells grown in RPMI1640 with dialyzed fetal bovine serum (RPMI+ds) (AID 1963884); also: nearly all actives have a fitted effect of over 35% in size;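 as to Viability: series mostly up to about 46 µM; 100% = DMSO control wells and 0% = empty wells without cells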
# Outline: as §1
# [8] = Cellular viability qHTS for adrenocortical cancer (ACC) cell line SW-13 (AID 1963989); details: SW-13 ACC cells viability, CellTiter-Glo, 48 h; activity (max response): hits give low values; also: nearly all actives have a fitted effect of over 65% in size;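 as to activity (max response): cells grown in serum-free medium with ITS supplement; % is scaled to controls: 0 for no effect and ±100 for the full control effect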
# Outline: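 SW-13 cells in ITS-supplemented serum-free DMEM were plated overnight, then exposed for 48 h at 37C to compound titrations (up to 46 uM final). Viability was read by CellTiter-Glo luminescence; four-parameter logistic fits gave IC50 and efficacy.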
# [9] = Cellular viability qHTS for adrenocortical cancer (ACC) cell line NCI-H295R (AID 1963990); also: nearly all actives have a fitted effect of over 60% in size
# Outline: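 Luminescent ATP read-out (CellTiter-Glo, 20 min RT) after 48 h drug exposure of NCI-H295R cells; a titration up to 46 uM final. Data normalized to doxorubicin (100% inhibition) and DMSO (0%); 4-parameter fit gives IC50, max response.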
# [10] = Quantitative highthroughput screen to assess conditional lethalithy of NOMO1 cells grown in Human Plasma-Like Medium with dialyzed fetal bovine serum (HPLM+ds) (AID 1963878); also: nearly all actives have a fitted effect of over 35% in size;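 as to Viability: 100% = DMSO wells and 0% = empty wells on each plate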
# Outline: as §1
# Potency is read from the fitted curve at half-maximal effect.
smiles,measurement,setting,value
CCc1c2c(nc3ccc(O)cc13)-c1cc3c(c(=O)n1C2)COC(=O)[C@]3(O)CC,Potency,[1],0.0083 µM (active)
same,Potency,[2],0.0053 µM (active)
same,Potency,[3],0.0042 µM (active)
same,Potency,[4],0.0053 µM (active)
same,Potency,[5],0.0148 µM (active)
same,Potency,[6],0.0083 µM (active)
same,Potency,[7],0.0105 µM (active)
same,Potency,[8],0.224 µM (active)
same,Potency,[9],1.26 µM (active)
CN(C)[C@@H](CCOc1cccc2ccccc12)c1ccccc1,Potency,[1],23.7 µM (active)
same,Potency,[10],inactive
same,Potency,[2],inactive
same,Potency,[7],inactive
O=C(Nc1cccc2c(=O)cc(-c3nn[nH]n3)oc12)c1ccc(OCCCCc2ccccc2)cc1,Potency,[1],inactive
same,Potency,[10],23.5 µM (active)
same,Potency,[4],18.7 µM (active)
same,Potency,[6],9.35 µM (active)
same,activity (max response),[8],13.6%
CCOC(=O)[C@H]1O[C@@H]1C(=O)N[C@@H](CC(C)C)C(=O)NCCC(C)C,Potency,[1],5.9 µM (active)
same,activity (max response),[8],-2.38%
O=c1ncn2nc(Sc3ccc(F)cc3F)ccc2c1-c1c(Cl)cccc1Cl,Potency,[1],8.2 µM (active)
same,Potency,[6],16.6 µM (active)
same,activity (max response),[8],-0.752%
same,Potency,[9],inactive
CC(=O)c1c(C)c2cnc(Nc3ccc(N4CCNCC4)cn3)nc2n(C2CCCC2)c1=O,Potency,[1],184 nM (active) and 5.25 µM (active)
same,Potency,[6],4.69 µM (active)
same,Potency,[7],5.26 µM (active)
same,Potency,[9],25.1 µM (active)
COc1ccccc1[C@H](c1cccc2ccccc12)[C@@](C)(C#N)C(=O)N1CCC(c2cccc(C(F)(F)F)c2)CC1,Potency,[1],8.33 µM (active)
same,Potency,[2],16.6 µM (active)
same,activity (max response),[8],-5.9%
Cn1cncc1[C@@](N)(c1ccc(Cl)cc1)c1ccc2c(c1)c(-c1cccc(Cl)c1)cc(=O)n2C,Potency,[1],2.35 µM (active)
same,Potency,[7],3.72 µM (active)
same,activity (max response),[8],-19.2%
same,Potency,[9],inactive
